Data from the supplement of paper PMC10849652.
Targets with a hit are over-represented here; the source holds about 8,800 in all. About 0.5% of all pairs of compound and target were hits.

Assays:
Assay in all cases: log2 fold change, soluble protein after heating vs DMSO (PISA); higher = thermal stabilisation; K562 lysate, 10 uM; active = over 0.2 and 3.5 SD of the protein, either way, in both replicates (recomputed)
lapatinib = compound: CS(=O)(=O)CCNCc1ccc(-c2ccc3ncnc(Nc4ccc(OCc5cccc(F)c5)c(Cl)c4)c3c2)o1 [lapatinib]
Outline: (§1)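 Soluble protein was defined as the supernatant remaining after 21,000xg for 90 min, following pooling of heated aliquots and adjustment to 0.5% NP-40 at 4°C. Before that, crude K562 extract at 1 mg/mL protein in PBS pH 7.4 with 1 mM MgCl2 was treated with 10 μM compound for 30 min and heated for 3 min across 48°C-58°C. Quantification used TMTpro 16plex LC-MS/MS with channel sums equalised, and values are log-two fold changes in thermal stability relative to solvent controls from duplicates.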

pictilisib = compound: CS(=O)(=O)N1CCN(Cc2cc3nc(-c4cccc5[nH]ncc45)nc(N4CCOCC4)c3s2)CC1 [pictilisib]
Outline: as §1

crizotinib = compound: C[C@@H](Oc1cc(-c2cnn(C3CCNCC3)c2)cnc1N)c1c(Cl)ccc(F)c1Cl [crizotinib]
Outline: as §1

[1] = compound: C[C@H](C1=CC=C(C=C1)C(=O)NC2=C3C=CNC3=NC=C2)N
Outline: as §1

duvelisib = compound: C[C@H](Nc1ncnc2nc[nH]c12)c1cc2cccc(Cl)c2c(=O)n1-c1ccccc1 [duvelisib]
Outline: as §1

gandotinib = compound: Cc1cc(Nc2cc(CN3CCOCC3)c3nc(C)c(Cc4ccc(Cl)cc4F)n3n2)n[nH]1 [gandotinib]
Outline: as §1

tozasertib = compound: Cc1cc(Nc2cc(N3CCN(C)CC3)nc(Sc3ccc(NC(=O)C4CC4)cc3)n2)n[nH]1 [tozasertib]
Outline: as §1

doramapimod = compound: Cc1ccc(-n2nc(C(C)(C)C)cc2NC(=O)Nc2ccc(OCCN3CCOCC3)c3ccccc23)cc1 [doramapimod]
Outline: as §1

bafetinib = compound: Cc1ccc(NC(=O)c2ccc(CN3CC[C@H](N(C)C)C3)c(C(F)(F)F)c2)cc1Nc1nccc(-c2cncnc2)n1 [bafetinib]
Outline: as §1

[2] = compound: Cc1cccc(CC(=O)N2CCc3c2ccc(-c2cn(C)c4ncnc(N)c24)c3F)n1
Outline: as §1

nilotinib = compound: Cc1cn(-c2cc(NC(=O)c3ccc(C)c(Nc4nccc(-c5cccnc5)n4)c3)cc(C(F)(F)F)c2)cn1 [nilotinib]
Outline: as §1

[3] = compound: Cc1nc(Nc2n[nH]c3c2CN(C(=O)N[C@H](CN(C)C)c2ccccc2)C3(C)C)c2sccc2n1
Outline: as §1

dasatinib = compound: Cc1nc(Nc2ncc(C(=O)Nc3c(C)cccc3Cl)s2)cc(N2CCN(CCO)CC2)n1 [dasatinib]
Outline: as §1

[4] = compound: Cc1ncc(-c2ccnc(Nc3ccc(S(C)(=O)=O)cc3)n2)n1C(C)C
Outline: as §1

[5] = compound: Cn1cc(-c2ccc3c(c2)CCN3C(=O)Cc2cccc(C(F)(F)F)c2)c2c(N)ncnc21
Outline: as §1

quisinostat = compound: Cn1cc(CNCC2CCN(c3ncc(C(=O)NO)cn3)CC2)c2ccccc21 [quisinostat]
Outline: as §1

tipifarnib = compound: Cn1cncc1[C@@](N)(c1ccc(Cl)cc1)c1ccc2c(c1)c(-c1cccc(Cl)c1)cc(=O)n2C [tipifarnib]
Outline: as §1

[6] = compound: NC(=O)Nc1cc(-c2cccc(F)c2)sc1C(=O)N[C@H]1CCCNC1
Outline: as §1

[7] = compound: NC(=O)c1cnc(N[C@@H]2CCCC[C@@H]2N)nc1Nc1cccc(-n2nccn2)c1
Outline: as §1

[8] = compound: NC1(c2ccc(-c3nc4ccn5c(=O)[nH]nc5c4cc3-c3ccccc3)cc2)CCC1
Outline: as §1

Measured: log2 fold change

STK39 (UniProt Q9UEW8)
inactive: lapatinib 0.011 | pictilisib -0.038 | crizotinib -0.063 | [1] -0.012 | duvelisib 0.087 | gandotinib -0.044 | tozasertib 0.021 | doramapimod 0.032 | bafetinib -0.03 | [2] 0.057 | nilotinib -0.104 | [3] 0.071 | dasatinib -0.045 | [4] -0.024 | [5] 0.046 | quisinostat -0.084 | tipifarnib -0.053 | [6] 0.053 | [7] 0.058 | [8] -0.082

SLC16A1 (UniProt P53985)
Sequence of UniProt P53985 (P53985 whole entry, looked up): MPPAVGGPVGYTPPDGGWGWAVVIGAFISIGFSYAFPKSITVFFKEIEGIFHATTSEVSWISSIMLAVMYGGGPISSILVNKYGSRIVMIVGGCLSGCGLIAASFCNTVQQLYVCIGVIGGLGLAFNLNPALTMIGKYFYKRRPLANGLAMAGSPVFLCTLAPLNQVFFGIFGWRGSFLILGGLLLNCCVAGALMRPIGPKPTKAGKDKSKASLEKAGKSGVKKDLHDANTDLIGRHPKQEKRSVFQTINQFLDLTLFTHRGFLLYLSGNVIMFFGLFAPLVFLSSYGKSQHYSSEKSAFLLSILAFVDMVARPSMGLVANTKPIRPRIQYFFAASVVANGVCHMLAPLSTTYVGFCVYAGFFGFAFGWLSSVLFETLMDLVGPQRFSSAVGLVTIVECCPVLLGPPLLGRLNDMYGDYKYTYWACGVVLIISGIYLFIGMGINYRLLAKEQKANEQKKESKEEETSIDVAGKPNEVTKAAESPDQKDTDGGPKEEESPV
active: [1] -0.341 | [2] 0.246
inactive: lapatinib -0.009 | pictilisib 0.019 | crizotinib 0.006 | duvelisib -0.011 | gandotinib 0.22 | tozasertib -0.008 | doramapimod -0.017 | bafetinib -0.041 | nilotinib 0.044 | [3] 0.043 | dasatinib 0.137 | [4] -0.009 | [5] -0.005 | quisinostat -0.064 | tipifarnib 0.005 | [6] 0.012 | [7] -0.028 | [8] -0.003

SNRNP40 (UniProt Q96DI7)
Sequence of UniProt Q96DI7 (Q96DI7 whole entry, looked up): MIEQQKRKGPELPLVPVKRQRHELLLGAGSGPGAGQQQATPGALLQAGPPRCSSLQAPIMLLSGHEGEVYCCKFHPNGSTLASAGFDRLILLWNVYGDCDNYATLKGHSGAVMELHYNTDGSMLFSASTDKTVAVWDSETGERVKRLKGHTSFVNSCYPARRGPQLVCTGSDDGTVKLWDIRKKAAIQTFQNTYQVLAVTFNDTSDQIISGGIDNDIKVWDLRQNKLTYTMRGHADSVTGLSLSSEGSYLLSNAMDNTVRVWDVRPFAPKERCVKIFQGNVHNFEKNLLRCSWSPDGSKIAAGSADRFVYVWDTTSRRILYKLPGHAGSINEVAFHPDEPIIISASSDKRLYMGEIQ
inactive: lapatinib -0.014 | pictilisib 0.063 | crizotinib -0.042 | [1] -0.075 | duvelisib -0.006 | gandotinib 0.167 | tozasertib 0.015 | doramapimod 0.121 | bafetinib 0.011 | [2] 0.089 | nilotinib 0.018 | [3] 0.03 | dasatinib -0.007 | [4] 0.019 | [5] -0.004 | quisinostat -0.027 | tipifarnib 0.012 | [6] 0.013 | [7] -0.012 | [8] 0.002

SRSF9 (UniProt Q13242)
Sequence of UniProt Q13242 (Q13242 whole entry, looked up): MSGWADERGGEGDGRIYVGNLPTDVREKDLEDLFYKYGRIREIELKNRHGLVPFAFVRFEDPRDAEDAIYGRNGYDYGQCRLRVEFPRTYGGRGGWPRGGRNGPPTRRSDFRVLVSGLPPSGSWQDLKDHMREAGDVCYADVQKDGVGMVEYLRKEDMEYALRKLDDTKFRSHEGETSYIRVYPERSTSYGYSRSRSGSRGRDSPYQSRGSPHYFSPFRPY
inactive: lapatinib 0.014 | pictilisib 0.046 | crizotinib 0.006 | [1] -0.019 | duvelisib 0.011 | gandotinib -0.003 | tozasertib 0.019 | doramapimod 0.085 | bafetinib -0.028 | [2] 0.053 | nilotinib 0.02 | [3] 0.01 | dasatinib -0.079 | [4] 0.02 | [5] -0.005 | quisinostat 0.008 | tipifarnib 0.047 | [6] -0.012 | [7] 0.029 | [8] -0.002

TARBP2 (UniProt Q15633)
Sequence of UniProt Q15633 (Q15633 whole entry, looked up): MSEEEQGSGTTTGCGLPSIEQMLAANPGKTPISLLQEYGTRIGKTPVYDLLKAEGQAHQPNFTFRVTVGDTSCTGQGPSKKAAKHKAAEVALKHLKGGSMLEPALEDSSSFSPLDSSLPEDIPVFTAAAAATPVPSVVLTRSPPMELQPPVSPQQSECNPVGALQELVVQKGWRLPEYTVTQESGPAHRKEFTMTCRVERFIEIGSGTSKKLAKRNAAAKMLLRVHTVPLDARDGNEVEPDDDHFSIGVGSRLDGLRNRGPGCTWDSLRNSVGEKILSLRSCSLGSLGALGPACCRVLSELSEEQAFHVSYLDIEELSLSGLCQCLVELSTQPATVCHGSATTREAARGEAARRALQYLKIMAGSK
inactive: lapatinib 0.035 | pictilisib -0.098 | crizotinib -0.092 | [1] 0.001 | duvelisib 0.07 | gandotinib -0.08 | tozasertib -0.057 | doramapimod 0.028 | bafetinib -0.028 | [2] 0.022 | nilotinib 0.003 | [3] 0.019 | dasatinib -0.038 | [4] 0.005 | [5] -0.056 | quisinostat -0.106 | tipifarnib -0.067 | [6] 0.065 | [7] -0.029 | [8] 0.056

SLC30A9 (UniProt Q6PML9)
Sequence of UniProt Q6PML9 (Q6PML9 whole entry, looked up): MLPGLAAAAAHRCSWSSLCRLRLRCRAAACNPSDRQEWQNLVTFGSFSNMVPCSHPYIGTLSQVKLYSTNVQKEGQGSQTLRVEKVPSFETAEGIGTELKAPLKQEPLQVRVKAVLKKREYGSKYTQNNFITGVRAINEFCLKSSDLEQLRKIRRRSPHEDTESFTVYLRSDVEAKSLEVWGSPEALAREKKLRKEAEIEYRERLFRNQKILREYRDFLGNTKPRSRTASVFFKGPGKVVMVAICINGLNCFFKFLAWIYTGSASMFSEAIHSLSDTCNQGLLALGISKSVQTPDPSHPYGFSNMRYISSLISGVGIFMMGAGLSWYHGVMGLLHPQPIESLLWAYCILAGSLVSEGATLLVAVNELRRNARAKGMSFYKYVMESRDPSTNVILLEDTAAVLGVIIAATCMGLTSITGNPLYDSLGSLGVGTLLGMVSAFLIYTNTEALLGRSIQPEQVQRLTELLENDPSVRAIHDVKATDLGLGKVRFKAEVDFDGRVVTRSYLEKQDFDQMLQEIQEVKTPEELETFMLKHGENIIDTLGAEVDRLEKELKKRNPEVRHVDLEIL
active: [2] 0.312
inactive: lapatinib -0.007 | pictilisib -0.054 | crizotinib -0.043 | [1] -0.423 | duvelisib 0.048 | gandotinib 0.008 | tozasertib -0.003 | doramapimod 0.036 | bafetinib -0.161 | nilotinib -0.026 | [3] 0.013 | dasatinib -0.035 | [4] -0.049 | [5] 0.055 | quisinostat 0.041 | tipifarnib 0.14 | [6] -0.044 | [7] -0.026 | [8] -0.008

SQLE (UniProt Q14534)
Sequence of UniProt Q14534 (Q14534 whole entry, looked up): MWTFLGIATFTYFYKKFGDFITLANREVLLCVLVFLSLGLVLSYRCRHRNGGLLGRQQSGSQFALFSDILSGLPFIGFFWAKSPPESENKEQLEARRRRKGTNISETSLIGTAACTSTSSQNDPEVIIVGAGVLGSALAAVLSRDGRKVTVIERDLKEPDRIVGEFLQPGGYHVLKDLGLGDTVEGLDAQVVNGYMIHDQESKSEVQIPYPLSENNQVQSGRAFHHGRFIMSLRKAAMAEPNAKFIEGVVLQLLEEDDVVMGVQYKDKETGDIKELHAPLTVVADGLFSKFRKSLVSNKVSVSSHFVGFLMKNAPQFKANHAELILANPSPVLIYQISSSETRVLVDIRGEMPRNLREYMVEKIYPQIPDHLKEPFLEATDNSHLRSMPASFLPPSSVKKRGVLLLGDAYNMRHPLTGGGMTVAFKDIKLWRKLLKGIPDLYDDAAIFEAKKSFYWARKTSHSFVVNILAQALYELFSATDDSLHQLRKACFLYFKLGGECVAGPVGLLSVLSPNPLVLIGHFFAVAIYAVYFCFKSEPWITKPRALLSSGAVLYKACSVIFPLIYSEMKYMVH
inactive: lapatinib -0.056 | pictilisib -0.04 | crizotinib -0.057 | [1] -0.025 | duvelisib -0.057 | gandotinib -0.028 | tozasertib 0.068 | doramapimod -0.035 | bafetinib -0.047 | [2] 0.031 | nilotinib 0.082 | [3] 0.014 | dasatinib -0.09 | [4] -0.039 | [5] 0.024 | quisinostat 0.191 | tipifarnib 0.018 | [6] -0.014 | [7] -0.032 | [8] -0.034

STK4 (UniProt Q13043)
Sequence of UniProt Q13043 (Q13043 whole entry, looked up): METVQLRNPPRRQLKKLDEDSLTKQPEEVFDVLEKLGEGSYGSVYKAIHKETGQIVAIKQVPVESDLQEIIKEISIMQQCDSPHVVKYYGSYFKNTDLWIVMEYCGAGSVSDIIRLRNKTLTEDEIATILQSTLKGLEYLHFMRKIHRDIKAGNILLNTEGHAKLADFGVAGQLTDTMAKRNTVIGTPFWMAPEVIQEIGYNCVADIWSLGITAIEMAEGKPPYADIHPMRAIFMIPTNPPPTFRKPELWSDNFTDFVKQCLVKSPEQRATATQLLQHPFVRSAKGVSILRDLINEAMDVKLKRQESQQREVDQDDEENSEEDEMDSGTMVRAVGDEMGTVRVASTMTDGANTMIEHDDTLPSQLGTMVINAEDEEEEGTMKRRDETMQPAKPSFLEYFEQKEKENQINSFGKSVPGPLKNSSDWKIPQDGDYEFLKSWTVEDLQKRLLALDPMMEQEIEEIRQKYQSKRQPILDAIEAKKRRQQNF
active: gandotinib 0.504 | [6] 0.585
inactive: lapatinib -0.029 | pictilisib -0.025 | crizotinib 0.382 | [1] -0.104 | duvelisib 0.004 | tozasertib 0.27 | doramapimod -0.027 | bafetinib -0.053 | [2] 0.062 | nilotinib -0.077 | [3] 0.343 | dasatinib 0.214 | [4] 0.177 | [5] 0.282 | quisinostat -0.105 | tipifarnib -0.047 | [7] 0.134 | [8] -0.016

SRSF2 (UniProt Q01130)
Sequence of UniProt Q01130 (Q01130 whole entry, looked up): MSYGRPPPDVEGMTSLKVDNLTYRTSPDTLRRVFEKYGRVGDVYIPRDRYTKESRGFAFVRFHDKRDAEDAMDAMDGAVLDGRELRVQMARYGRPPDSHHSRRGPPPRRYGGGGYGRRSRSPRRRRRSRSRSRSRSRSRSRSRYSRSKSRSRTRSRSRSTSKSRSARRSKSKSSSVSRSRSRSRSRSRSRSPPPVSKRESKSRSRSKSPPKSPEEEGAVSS
active: [1] -0.299
inactive: lapatinib 0.015 | pictilisib -0.005 | crizotinib 0.006 | duvelisib 0.061 | gandotinib 0.079 | tozasertib 0.026 | doramapimod 0.05 | bafetinib -0.016 | [2] 0.109 | nilotinib -0.038 | [3] 0 | dasatinib -0.003 | [4] -0.029 | [5] 0.033 | quisinostat -0.056 | tipifarnib 0.01 | [6] 0.002 | [7] -0.008 | [8] -0.01

SMAD2 (UniProt Q15796)
Sequence of UniProt Q15796 (Q15796 whole entry, looked up): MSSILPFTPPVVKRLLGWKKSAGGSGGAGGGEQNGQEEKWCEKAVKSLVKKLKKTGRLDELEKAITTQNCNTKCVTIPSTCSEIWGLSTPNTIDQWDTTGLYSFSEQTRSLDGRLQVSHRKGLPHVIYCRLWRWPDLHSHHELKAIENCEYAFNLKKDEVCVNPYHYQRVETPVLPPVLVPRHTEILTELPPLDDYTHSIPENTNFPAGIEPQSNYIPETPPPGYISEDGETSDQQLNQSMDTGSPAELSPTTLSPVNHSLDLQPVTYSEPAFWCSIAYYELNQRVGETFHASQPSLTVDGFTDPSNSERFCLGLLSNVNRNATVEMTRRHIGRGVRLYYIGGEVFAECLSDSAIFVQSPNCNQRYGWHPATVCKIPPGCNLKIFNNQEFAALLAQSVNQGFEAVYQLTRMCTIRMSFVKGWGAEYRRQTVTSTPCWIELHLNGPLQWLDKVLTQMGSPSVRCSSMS
inactive: lapatinib -0.006 | pictilisib -0.042 | crizotinib -0.055 | [1] -0.073 | duvelisib -0.066 | gandotinib -0.006 | tozasertib -0.027 | doramapimod -0.025 | bafetinib -0.005 | [2] 0.06 | nilotinib 0.025 | [3] 0.116 | dasatinib 0.006 | [4] -0.059 | [5] 0.011 | quisinostat -0.012 | tipifarnib 0.055 | [6] 0.038 | [7] -0.015 | [8] 0.042

SSB (UniProt E7ERC4)
active: [1] 1.41
inactive: lapatinib -0.151 | pictilisib -0.15 | crizotinib -0.103 | duvelisib 0.141 | gandotinib -0.263 | tozasertib -0.028 | doramapimod 0.032 | bafetinib -0.271 | [2] -0.121 | nilotinib -0.059 | [3] 0.165 | dasatinib 0.007 | [4] 0.198 | [5] -0.078 | quisinostat -0.198 | tipifarnib 0.171 | [6] 0.152 | [7] -0.108 | [8] -0.128

SH3BGRL2 (UniProt Q9UJC5)
Sequence of UniProt Q9UJC5 (Q9UJC5 whole entry, looked up): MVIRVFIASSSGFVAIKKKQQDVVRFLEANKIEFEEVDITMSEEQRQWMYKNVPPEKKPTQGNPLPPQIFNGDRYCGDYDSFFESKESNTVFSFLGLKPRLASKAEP
active: [1] 0.342
inactive: lapatinib 0.021 | pictilisib 0.012 | crizotinib -0.025 | duvelisib -0.007 | gandotinib -0.116 | tozasertib -0.078 | doramapimod 0.021 | bafetinib -0.058 | [2] -0.184 | nilotinib -0.001 | [3] -0.001 | dasatinib 0.077 | [4] -0.019 | [5] -0.033 | quisinostat -0.029 | tipifarnib 0.013 | [6] 0.009 | [7] -0.04 | [8] 0.032

SMIM12 (UniProt Q96EX1)
Sequence of UniProt Q96EX1 (Q96EX1 whole entry, looked up): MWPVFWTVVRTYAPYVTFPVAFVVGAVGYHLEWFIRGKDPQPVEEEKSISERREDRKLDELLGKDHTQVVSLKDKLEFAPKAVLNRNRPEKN
inactive: lapatinib 0.014 | pictilisib 0.022 | crizotinib -0.024 | duvelisib -0.061 | gandotinib -0.191 | tozasertib -0.009 | doramapimod 0.077 | bafetinib -0.083 | [2] -0.153 | nilotinib 0.014 | [3] 0.025 | dasatinib 0.09 | [4] 0.027 | [5] 0.061 | quisinostat -0.093 | tipifarnib -0.023 | [6] 0.002 | [7] -0.016 | [8] -0.041
active: [1] 0.417

SKA2 (UniProt Q8WVK7)
Sequence of UniProt Q8WVK7 (Q8WVK7 whole entry, looked up): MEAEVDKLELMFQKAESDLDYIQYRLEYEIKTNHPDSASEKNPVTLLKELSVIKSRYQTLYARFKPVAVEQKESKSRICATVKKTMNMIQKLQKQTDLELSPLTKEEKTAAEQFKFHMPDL
inactive: lapatinib 0.005 | pictilisib -0.004 | crizotinib 0.027 | [1] 0.048 | duvelisib -0.004 | gandotinib -0.029 | tozasertib 0.048 | doramapimod -0.09 | bafetinib -0.017 | [2] 0.009 | nilotinib -0.062 | [3] 0.015 | dasatinib 0.005 | [4] 0.005 | [5] 0.026 | quisinostat 0.122 | tipifarnib -0.052 | [6] -0.022 | [7] 0.004 | [8] -0.023

SFR1 isoform 2 (UniProt Q86XK3)
Sequence of UniProt Q86XK3 (Q86XK3 whole entry, looked up): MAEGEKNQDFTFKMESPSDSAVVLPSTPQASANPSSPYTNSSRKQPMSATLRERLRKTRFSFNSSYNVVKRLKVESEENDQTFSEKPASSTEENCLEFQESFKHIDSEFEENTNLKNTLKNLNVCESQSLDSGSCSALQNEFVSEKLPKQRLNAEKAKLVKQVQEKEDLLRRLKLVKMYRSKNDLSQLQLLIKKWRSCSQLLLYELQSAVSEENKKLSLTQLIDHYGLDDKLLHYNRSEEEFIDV
inactive: lapatinib 0.001 | pictilisib 0.053 | crizotinib 0.006 | [1] 0.09 | duvelisib 0.043 | gandotinib 0.169 | tozasertib -0.002 | doramapimod 0.068 | bafetinib -0.097 | nilotinib -0.029 | [3] 0.068 | dasatinib 0.055 | [4] 0.045 | [5] -0.058 | quisinostat -0.029 | tipifarnib 0.072 | [6] -0.004 | [7] 0.02 | [8] -0.039
active: [2] 0.261

TAF9 (UniProt Q16594)
Sequence of UniProt Q16594 (Q16594 whole entry, looked up): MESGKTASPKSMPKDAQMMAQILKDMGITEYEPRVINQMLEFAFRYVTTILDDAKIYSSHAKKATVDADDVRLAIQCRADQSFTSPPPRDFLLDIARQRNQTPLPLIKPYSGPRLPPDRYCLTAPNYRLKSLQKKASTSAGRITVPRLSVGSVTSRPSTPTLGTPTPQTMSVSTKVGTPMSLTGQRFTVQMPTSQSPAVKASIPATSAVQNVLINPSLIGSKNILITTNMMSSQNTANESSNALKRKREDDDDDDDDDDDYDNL
inactive: lapatinib -0.06 | pictilisib -0.018 | crizotinib -0.004 | [1] 0.188 | duvelisib 0.084 | gandotinib -0.002 | tozasertib 0.156 | doramapimod 0.001 | bafetinib 0.018 | [2] -0.057 | nilotinib -0.043 | [3] 0.049 | dasatinib -0.017 | [4] -0.003 | [5] 0.021 | quisinostat -0.055 | tipifarnib -0.029 | [6] 0.013 | [7] 0.084 | [8] -0.024
